Laboratory results: PubChem BioAssay (NCATS)
Results filed as inconclusive are left out. Activity calls are given as the source filed them. Calls follow the shape of the dose curve; as a rule, active = well fitted cell-killing curve with a large enough effect; inconclusive = small, poorly fitted or top-dose-only effect; inactive = flat fitted curve, though single readings scatter.

Legend:
[1] = Cell Viability - LYMP2-017 (AID 972);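 also: series mostly up to about 92 µM; cells exposed to compound for 24 hours at 37 °C; nearly all actives have a fitted effect of over 55% in size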
Method in brief: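 Steps: plate 2500 lymphoblastoid cells per well; incubate 5 hr at 37 C; add compound across a concentration series and incubate 24 hr at 37 C; add CellTiter-Glo and read luminescence after 30 min at room temperature; fit Hill curves for AC50.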

[2] = Cell Viability - LYMP2-019 (AID 973);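 also: cells exposed to compound for 24 h at 37 °C; nearly all actives have a fitted effect of over 55% in size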
Method in brief: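 Cells plated at 2500/well and allowed 5 hr at 37 C before compound addition. After 24 hr incubation, CellTiter-Glo reagent was added, plates sat 30 min at room temperature, and luminescence was recorded.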

[3] = Cell Viability - LYMP2-021 (AID 974);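 also: compound exposure lasts 24 hours at 37 °C; nearly all actives have a fitted effect of over 55% in size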
Method in brief: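 Concentration-response cytotoxicity in a human lymphoblastoid line: 24 hr treatment at 37 C in complete culture medium, tetraoctylammonium bromide as positive control, luminescent ATP quantitation as viability measure.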

[4] = Cell Viability - LYMP2-023 (AID 975);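 also: cellular ATP measured by luciferase luminescence as viability proxy; series mostly up to about 92 µM; cells exposed to compound for 24 hours at 37 °C; nearly all actives have a fitted effect of over 55% in size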
Method in brief: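 Concentration-dependent drop in intracellular ATP measures acute cytotoxicity in a human lymphoblastoid line treated for 24 hours in complete culture medium. AC50 values are taken from Hill-equation fits of qHTS data.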

[5] = Cell Viability - LYMP2-025 (AID 976);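 also: series mostly up to about 92 µM; cells exposed to compound for 24 h at 37 °C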
Method in brief: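 In qHTS format, LYMP2-025 lymphoblastoid cells in complete culture medium received compound for 24 hr; ATP-based CellTiter-Glo signal gave viability, with AC50 derived by Hill equation.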

[6] = Cell Viability - LYMP2-002 (AID 977);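 also: series mostly up to about 92 µM; compound exposure lasted 24 h at 37 °C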
Method in brief: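 Cytotoxicity is scored as concentration-dependent loss of cellular ATP in a human lymphoblastoid line after 24 hr compound treatment at 37 C. AC50 is obtained by modelling concentration-response data with the Hill equation.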

[7] = Cell Viability - LYMP2-006 (AID 978);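 also: series mostly up to about 92 µM; cells exposed to compound for 24 hours; nearly all actives have a fitted effect of over 60% in size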
Method in brief: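 Cells are seeded at 2500 per well and rested 5 hr at 37 C. Compounds are added across a concentration series for 24 hr at 37 C, after which ATP is quantified by luciferase luminescence.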

[8] = Cell Viability - LYMP2-007 (AID 979);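 also: cells exposed to compound for 24 h before reading; nearly all actives have a fitted effect of over 60% in size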
Method in brief: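 Acute toxicity is scored as a concentration-dependent fall in intracellular ATP in human lymphoblastoid cells treated 24 hr at 37 C, measured by luciferase luminescence; Hill-equation modelling yields AC50.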

[9] = Cell Viability - LYMP2-008 (AID 980);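 also: cells exposed to compound for 24 h at 37 °C; nearly all actives have a fitted effect of over 60% in size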
Method in brief: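 Acute cytotoxicity is scored as concentration-dependent loss of cellular ATP in a human lymphoblastoid line after 24 hr treatment at 37 C. ATP is quantified by luciferase luminescence.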

[10] = Cell Viability - LYMP2-010 (AID 981)
Method in brief: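 Acute toxicity is scored as a concentration-dependent loss of cellular ATP in human lymphoblastoid cells after 24 hr compound exposure in complete medium. Tetraoctylammonium bromide is the positive control.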

Measured: outcome

NC(=O)c1ccccc1
inactive: [1] | [2] | [3] | [4] | [5] | [6] | [7] | [8] | [9] | [10]

CC(=O)C(C)=O
inactive: [1] | [2] | [3] | [4] | [5] | [6] | [7] | [8] | [9] | [10]
